Compound activity deposited in PubChem BioAssay by National Center for Advancing Translational Sciences (NCATS).
Only some compounds are listed: those with a hit (about 11% of all), similar ones and a draw of the others.
Pf growth 96h: inhibits malaria parasite growth, 96 h | P. falciparum luciferase reporter growth, 96 h | Potency, µM (series often up to 28.7 µM), for inactives: at the highest dose activity change, negative = inhibition, usual class: inhibitors | 320,000 tested, 6.9% active | AID 504834
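Readout is luminescence from an integrated firefly luciferase in P. falciparum. Red cells, 2% hematocrit and 0.05% parasitemia final, were cultured with compound through two parasite generations (96 hours) at 37 C, 5% CO2.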
HCV inhibitor: blocks hepatitis C virus. Huh7.5.1 HCVcc-Cre infection, luciferase reporter, 44 h. Potency, µM (titrated, usually from 41.8 µM), without a hit: at the top dose activity change, negative = inhibition, hits mostly inhibitors. 340,000 tested, 3.4% active
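Whole-lifecycle infectious HCVcc-Cre system; cells 1,000/well, compound then virus (~0.5 moi) added 4 h after plating, 44 h culture. Luciferase read 15 sec following 15 min substrate incubation, room temp.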
Pf growth 48h: inhibits P. falciparum growth in the first generation, 48 h; 310,000 tested, 5.9% active; P. falciparum luciferase growth in erythrocytes, 48 h; AID 504832; Potency, µM (titrated, usually from 28.7 µM), for the others: at the top dose activity change, negative = inhibition, hits mostly inhibitors
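Luminescence readout; reporter = integrated firefly luciferase in P. falciparum. RBC culture at 2% hematocrit, 0.1% parasitemia final, 37 C/5% CO2; decreased signal taken as growth inhibition.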
AMA1-RON2 inh: disrupts binding of P. falciparum AMA1 to RON2 | Potency, µM (top dose mostly 58.2 µM), for the others: at the highest dose activity change, negative = inhibition, actives largely listed as inhibitors | 360,000 tested, 0.2% active | AID 720542 | AlphaScreen AMA1-biotinylated RON2 peptide binding;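 also: 0% = vehicle wells and -100% = peptide control; nearly all actives have a fitted effect of over 45% in size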
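AMA1 (3D7) with his tag at 25 nM final met compounds first, then biotinylated RON2 peptide at 25 nM; detection used donor plus acceptor beads, 10 µg/mL apiece, read by AlphaScreen after 30 min at room temperature.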
* marks the source's active call; other numbers are inactive results; ? = inconclusive; · = not tested or not shown; [ ] = remark or other dose. Calls follow the shape of the dose curve; as a rule, active = well fitted curve in the direction sought with a large enough effect; inconclusive = small, poorly fitted or top-dose-only effect, or another doubt; inactive = no such curve, though single readings can be large; an effect the other way counts as inactive or inconclusive. Unless noted, % is scaled to controls: 0 for no effect and ±100 for the full control effect; potency is read from the fitted curve at half-maximal effect.

SMILES	Pf growth 96h	HCV inhibitor	Pf growth 48h	AMA1-RON2 inh
N#CCC(=O)N/N=C/c1cc(-c2ccccc2)n(-c2ccc(Cl)cc2)c1-c1ccccc1	-17.1%	?	?	14.8%
COc1cc2cc(-c3ccc(O)cc3O)nc(C)c2cc1OC	?	5.62µM*	?	-24.0%
O=S(=O)(c1ccc(NC(=S)NC23CC4CC(CC(C4)C2)C3)cc1)N1CCCCC1	·	·	·	18.1%
CC(OC(=O)c1ccccc1C(=O)N(C)Cc1ccccc1)C(=O)NC1(C#N)CCCCC1 (stereo unspecified)	?	-19.2%	10.4µM*	-1.1%
Cc1cccc(NC(=O)c2ccccc2OCC(=O)N2CCCC2)c1C	68.1%[1.15 µM]	·	6.9%	·
COC(=O)CSc1nnc(CNc2ccc(OC)cc2)n1C	·	16.9%	8.2%	26.0%
C#CCOCCOCCOCCNc1nc(N2CCN(C(=O)[C@H](Cc3ccc(O)cc3)n3cc([C@@H](N)C(C)CC)nn3)CC2)nc(N2CCN(C(=O)[C@H](Cc3cc4ccccc4[nH]3)n3cc([C@@H](N)C(C)CC)nn3)CC2)n1 (stereo partly specified)	?	25.1%	?	-10.3%
Cc1ccc(C2(c3noc(CN4CCC(c5ccncc5)CC4)n3)CCCC2)cc1	11.7µM*	10µM*	?	?
CC(C)(C)NCC(O)CON=C1c2ccccc2-c2ccccc21 (stereo unspecified)	?	25.1µM*	?	7.7%
NC(=S)N=Nc1c(O)n(Cc2ccc(Br)cc2)c2ccccc12	39.5%	1µM*	?	5.3%[2.32 µM]
O=C1[C@H]2[C@@H](c3ccc(F)cc3)N3C(=O)N(c4cccc(Br)c4)C(=O)[C@@]3(Cc3ccc(Cl)cc3)[C@H]2C(=O)N1C1CCCCC1	3.29µM*	6.4%	2.94µM*	21.4%
Cc1csc(NC(=O)c2ccc(Cn3nc(C)c(Br)c3C)o2)n1	?	10µM*	?	-3.2%
Cc1cc(S(=O)(=O)NCc2ccccc2)ccc1OCC(=O)N1CCCC1	?	11.5%	-13.4%	-17.4%
CCN1CCN(CCNC(=O)C2CCCN(Cc3nc(-c4cccc(Cl)c4)oc3C)C2)CC1 (stereo unspecified)	-23.2%	10µM*	·	-4.6%
COc1cc(Cl)ccc1OCc1cc(C(=O)N2CCN(C)C(=O)[C@@H]2C)no1	·	·	·	-4.3%
CCCCN(CCCC)CC(O)c1cc(Cl)cc2c1-c1ccc(Cl)cc1/C2=C/c1ccc(Cl)cc1 (stereo unspecified)	0.0213µM*	·	0.0151µM*	·
COc1ccc(OCC(O)Cn2c(=N)n(Cc3ccccc3)c3ccccc32)cc1 (stereo unspecified)	?	10µM*	?	12.7%
COc1ccc(C2N(c3ccc(Cl)cc3)C(=O)C3CCCN32)cc1 (stereo unspecified)	?	-2.3%	·	-2.5%
Cc1ccc(C(=O)OCn2ncc(Cl)c(Cl)c2=O)cc1	?	2.51µM*	?	20.7%
Cc1ccc(C)c(N2CCN(C(=O)CCC(=O)N3CCOc4ccc(Cl)cc43)CC2)c1	4.15µM*	10µM*	?	-1.9%
COC(=O)C(O)(CC(=O)Nc1cc(Cl)ccc1Cl)C(F)(F)F (stereo unspecified)	46.7%	5.2%	34.1%	2.3%
Cc1sc(NC(=O)CN(Cc2ccc(F)cc2)C(=O)C(C)(C)C)c(C(N)=O)c1C	7.38µM*	3.1%	-22.5%	59.8%
Cc1ccccc1S(=O)(=O)N(C)C[C@@H]1OCc2cn(nn2)CCCC(=O)N([C@H](C)CO)C[C@H]1C	·	·	·	-2.2%
CC(C)c1ccc(S(=O)(=O)N2CCN(C(=O)c3cccc(F)c3)CC2)cc1	·	-17.5%	?	-3.4%
CCOc1ccc(N(CC(=O)Nc2ccc3c(c2)OCCO3)S(=O)(=O)c2c(C)noc2C)cc1	10.4µM*	-11.8%	·	-3.2%
SMILES	Pf growth 96h	HCV inhibitor	Pf growth 48h	AMA1-RON2 inh
CSc1ccc(CN(C)CC(=O)Nc2c(F)cccc2F)cc1	2.1%	?	-2.1%	6.7%
O=C(Cc1ccccc1)N/N=C/c1ccc([N+](=O)[O-])s1	8.28µM*	11.2µM*	7.38µM*	-10.1%
O=C(NC1CCCCC1)C(c1ccccc1)N(Cc1ccco1)C(=O)Cn1cnc2ccccc21 (stereo unspecified)	81.3%	-9.3%	3.7µM*	-0.8%
CS(=O)(=O)c1ccccc1-c1nnc(NC(=O)C2=COCCO2)o1	8.1%	5.9%	17.5%	18.7%
CCCCN(C(=O)CSc1cc(C)c2ccc(OC)cc2n1)c1c(N)n(Cc2ccccc2)c(=O)[nH]c1=O	11.7µM*	?	-16.3%	82.7%
CCn1c(SCC(=O)c2ccccc2)nnc1-c1ccoc1C	0.0%	-19.4%	45.9%	3.3%
Cn1c(=O)c2c(ncn2CC(=O)N/N=C/c2ccc(Br)s2)n(C)c1=O	?	19.0%	?	-0.5%[11.6 µM]
C#CCOCCOCCOCCNc1nc(N2CCN(C(=O)[C@H]([C@@H](C)CC)n3cc([C@@H](N)Cc4ccc(O)cc4)nn3)CC2)nc(N2CCN(C(=O)[C@H](Cc3cc4ccccc4[nH]3)n3cc([C@@H](N)C(C)CC)nn3)CC2)n1 (stereo partly specified)	11.7µM*	·	?	·
CS(=O)(=O)N(Cc1ccc(C(=O)NCCSc2ccccn2)cc1)c1ccccc1	?	?	-21.0%	16.1%
Cc1ccc(-c2ccc(/C=C3\SC(N4CCOCC4)=NC3=O)o2)cc1	6.2%	12.6µM*	?	4.6%
Cn1ncc2c(O/N=C(\N)c3ccc(C(C)(C)C)cc3)ncnc21	?	5.62µM*	?	3.5%
COc1cc(OC)cc(C(=O)NCCCCCCNC(=O)c2cc(OC)cc(OC)c2)c1	?	7.08µM*	?	0.6%[11.6 µM]
O=S(=O)(Nc1cccc(-c2cn3c(n2)SCC3)c1)c1ccc(F)cc1F	-24.3%	5.8%	-28.7%	-4.4%
COc1ccccc1-c1noc(CCC(=O)Nc2cccnc2)n1	·	·	·	-10.9%
Cc1ccc(S(=O)(=O)NCc2ccc(C(=O)N3CCN(c4ccccn4)CC3)cc2)cc1	?	?	?	9.4%
COc1cc2cc3c(N)c(C(=O)NCc4ccco4)sc3nc2cc1OC	-18.0%	?	?	-8.6%
CCN(CC)c1ccc(-c2nn3c(-c4n[nH]c5c4CCC5)nnc3s2)cc1	51.6%	7.94µM*	?	22.4%
COCCOc1ccc(C(F)(F)F)cc1Nc1nc2ccccc2o1	50.9%	14.1µM*	15.8%	30.6%
CCCN(C(=O)CSCc1ccccc1C)c1c(N)n(Cc2ccccc2)c(=O)[nH]c1=O	-4.3%	-1.7%	?	0.0%
Cc1cc(=O)oc2cc(OCC(=O)OCC(=O)Nc3c(C)n(C)n(-c4ccccc4)c3=O)ccc12	21.7%	-8.3%	-0.2%	-8.2%
O=C(N=Nc1c(O)[nH]c2ccc([N+](=O)[O-])cc12)c1ccccc1[N+](=O)[O-]	?	?	-12.3%	-11.4%
Cc1cc(N2C(=O)C(O)=C(C(=O)c3cc4ccccc4o3)C2c2cccc(Br)c2)no1 (stereo unspecified)	?	-18.4%	?	50.5%
